Assay [1] concerns Wnt5a (protein binding on small-molecule microarray). The experiment in a line: Wnt5a binders on small-molecule microarray, primary screen, biophysical, 635/667 nm fluorescence (AID 1142).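 Further: fluorescence read at 667 nm with signal to noise per printed feature.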 The note with it: 635 nm fluorescence, higher = more signal.
Assay [2] is described as follows: cell viability in Huh7 cells, primary screen, cytotoxicity control for HCV replication inhibitor project, CellTiter-Glo luminescence, basal, 48 h (AID 1143).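 Further: Huh7 hepatoma cells carrying a hepatitis C replication reporter with no stimulus; test concentration not given here.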 The note with it: Huh7 HCV replicon, higher = more signal, called active from +8 up or from −8 down. (In general: Cellular ATP, detected with luciferase, serves as a proxy for viable cell number.)
Assay [3] in a line: P. aeruginosa biofilm formation inhibitors, primary screen, PAO1 strain, BacTiter-Glo luminescence, LB-PBS (AID 1144). Conditions: 12 h, higher = more signal.
Assay [4] can be described thus: CREB reporter modulators without forskolin, primary screen, cell-based, PC12, CRE-LacZ reporter, unstimulated (AID 1145). Conditions: no forskolin, luminescence, 4.5 h, higher = more signal, called active from +8 up or from −8 down.
Assay [5] in a line: CREB reporter modulators under forskolin, primary screen, cell-based, PC12, CRE-LacZ reporter, forskolin-stimulated (AID 1146).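 Further: PC12 cells with 6xCRE LacZ reporter stimulated by forskolin 10 µM; beta-galactosidase reporter signal reflecting CREB driven transcription.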 Conditions: luminescence, 4.5 h, higher = more signal, called active from +8 up or from −8 down.
For assay [6], the target named is Streptavidin (Streptomyces avidinii) (UniProt P22629). The experiment in a line: streptavidin binders on small-molecule microarray, primary screen, artefact control for SMM compound annotation, biophysical, 635/667 nm fluorescence (AID 1147).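 Further: signal reflects streptavidin binding to arrayed compounds as a control protein.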 Conditions: streptavidin binding, higher = more signal.
Sequence of Streptavidin (Streptomyces avidinii) (P22629 whole entry, looked up): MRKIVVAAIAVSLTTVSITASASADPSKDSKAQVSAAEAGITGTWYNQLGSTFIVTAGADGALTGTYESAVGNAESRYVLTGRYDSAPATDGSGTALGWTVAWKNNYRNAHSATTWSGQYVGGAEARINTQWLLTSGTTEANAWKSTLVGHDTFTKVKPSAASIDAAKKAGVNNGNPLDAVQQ
The nature of assay [7]: small-molecule binders of probe aInhba, primary screen, biochemical, small-molecule microarray, 635/667 nm fluorescence (AID 1148).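 Further: score merges 667nm spot fluorescence with signal-to-noise for antibody binding to printed compounds.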 The note with it: higher = more signal.
Assay [8] concerns the target Torsin-1A (Homo sapiens) (UniProt O14656). As to the kind of experiment: torsin A binders from cell lysate, primary screen, small-molecule microarray, wild-type, 635/667 nm (AID 1149). The note with it: COS7 hTOR1A-WT lysate, 635 nm fluorescence, higher = more signal.
For assay [9] the target is unchanged. The experiment in a line: small-molecule binders of mutant TOR1A in lysate, primary screen, cell lysate, small-molecule microarray, COS7 lysate, 635/667 nm fluorescence (AID 1150).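 Further: score pools 667 nm emission and signal to noise measuring lysate protein binding.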 Conditions: COS7 hTOR1A mutant lysate, 635 nm fluorescence, higher = more signal.
The subject of assay [10] is Sonic hedgehog protein (Shh). As to the kind of experiment: small-molecule binders of Shh protein, primary screen, biochemical, small-molecule microarray, 635/667 nm fluorescence (AID 1151).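 Further: Shh protein binding to compounds spotted on small-molecule microarray slides; score combines spot fluorescence intensity with signal-to-noise across triplicate slides.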 The note with it: small-molecule microarray binding, 635 nm fluorescence; higher = more signal.

The source made the active and inactive calls. Unless noted, how the calls were made is not given here.

The record followed here is PubChem BioAssay.

Sequence of Torsin-1A (Homo sapiens) (O14656 whole entry, looked up): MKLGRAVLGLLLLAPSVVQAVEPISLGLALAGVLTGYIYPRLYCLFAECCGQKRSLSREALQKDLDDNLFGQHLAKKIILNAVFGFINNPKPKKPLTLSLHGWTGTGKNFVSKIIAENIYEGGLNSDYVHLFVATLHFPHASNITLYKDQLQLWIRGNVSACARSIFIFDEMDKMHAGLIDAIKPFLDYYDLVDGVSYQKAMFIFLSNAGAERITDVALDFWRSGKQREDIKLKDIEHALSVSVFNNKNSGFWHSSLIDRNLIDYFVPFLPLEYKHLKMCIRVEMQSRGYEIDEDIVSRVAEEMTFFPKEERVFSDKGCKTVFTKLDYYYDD

Turning to `O=C1O[C@H](c2ccccc2)[C@H](c2ccccc2)N2[C@H]1[C@@H](C(=O)N1CCCCCCC1)[C@]1(C(=O)Nc3ccc(C#CCCO)cc31)[C@H]2c1ccccc1OCCO`, the composite z-score is 2.73 in [1]; 4.08 in assay [6]; 2.33 in [7]; 3.84 in assay [8]; 3.83 in assay [9]; 2.53 in assay [10]. The z-score in assay [2] is -3.61 (inactive); in [3], 0.999 (inactive); in [4], -0.698 (inactive); in [5], -1.19 (inactive).
For the molecule `CN(C)CCCC[C@@H]1NC(=O)[C@@H]2C[C@H](C(=O)NCCCCCCN)[C@H](c3cccc(OCCO)c3)N2C1=O`, the composite z-score in assay [1] amounted to 0.017; in [6], 2.1; in [7], 0.831; in assay [8], 1.17; in assay [9] it was 1.99; in [10], 0.68. Also, the z-score in assay [2] was -0.96 (inactive); in assay [3] it was 0.168 (inactive); in [4], 0.139 (inactive); in [5], -0.347 (inactive).
As to `C=CCOC(=O)[C@@H]1[C@H]2C(=O)O[C@H](c3ccccc3)[C@H](c3ccccc3)N2[C@H](c2ccc(OCCOC(=O)[C@@H]3C[C@@H]4C(=O)NCC(=O)N4[C@@H]3c3ccc(O)cc3)cc2)[C@@]12C(=O)Nc1ccc(I)cc12`, the composite z-score in assay [1] is 0.828; in assay [6] it was -0.259; in assay [7] it was 0.029; in [8], 0.877; in [9], 0.706; in assay [10], 1.53. For the same molecule, the z-score was 0.489 (inactive) in assay [2], -0.725 (inactive) in assay [3], -0.13 (inactive) in [4] and -0.974 (inactive) in assay [5].
Turning to `CC(C)NC(=O)[C@@]1(C)c2ccccc2C(=O)N(Cc2cc(C(F)(F)F)cc(C(F)(F)F)c2)[C@H]1c1ccc(CO)cc1`, the composite z-score in assay [1] was -0.533; in assay [6] it was -0.417; in assay [7] it was -0.269; in [8], -0.979; in [9], -0.723; in assay [10] it was -0.328. The z-score is -3.78 (inactive) in assay [2], 1.03 (inactive) in assay [3], 0.648 (inactive) in assay [4] and -0.405 (inactive) in assay [5].
With `C=CCN1C(=O)[C@]2(O[C@H](CCn3cc([C@H](O)c4ccccc4)nn3)[C@@H]([Si](C)(C)c3ccc(OC)cc3)[C@@H]2C)c2ccccc21`, the composite z-score in assay [1] was -0.336; in assay [6], -0.957; in assay [7], -0.203; in assay [8], -0.704; in [9], -0.73; in assay [10] it was 0.238. The z-score in assay [2] was -3.87 (inactive); in [3], -0.151 (inactive); in assay [4], 2.23 (inactive); in assay [5] it was -0.979 (inactive).
As for `CCC(CC)C(O)C1C=CC2C(=O)NC(=O)C2N1Nc1ccccn1` (stereo not given), the composite z-score in assay [1] is -0.108; in assay [6], -0.12; in [7] it was -0.016; in [8], 0.147; in [9], 0.317; in assay [10], 0.186. For the same molecule, the z-score in assay [2] is 1.06 (inactive); in [3] it was -0.515 (inactive); in assay [4], 0.246 (inactive); in assay [5], 0.783 (inactive).
`C[N+](C)(C)CCCCNC(=O)[C@H]1C[C@H]2C(=O)N3CCC[C@H]3C(=O)N2[C@H]1c1cccc(OCCO)c1`: the composite z-score is 0.0504 in assay [1]; -0.704 in [6]; 0.0569 in [7]; -0.215 in assay [8]; 0.678 in [9]; 2 in assay [10]. Moreover, the z-score in assay [2] is 0.254 (inactive); in assay [3], -0.148 (inactive); in assay [4], -0.667 (inactive); in assay [5] it was -0.359 (inactive).
Consider `C[C@H]1NC(=O)[C@@]23C(=O)N[C@@H](Cc4ccccc4)C2[C@H](C)[C@@]2(C)O[C@H]2C3/C=C/C/C=C\CNC(=O)[C@@H]2CCCN2C1=O` (stereo not given in full), for which the composite z-score in assay [1] was 0.168; in assay [6], 0.301; in assay [7], -0.0589; in [8], 0.396; in [9], -0.103; in [10], 1.73. Further, the z-score in assay [2] is -0.0568 (inactive); in [3] it was -0.545 (inactive); in [4], 1.03 (inactive); in assay [5], 0.647 (inactive).
For the molecule `COC(=O)C(CC#Cc1ccc2c(c1)[C@]1(C(=O)N2)[C@H](c2ccc(OCCO)cc2)N2[C@H](c3ccccc3)[C@H](c3ccccc3)OC(=O)[C@H]2[C@@H]1C(=O)N1CCc2cc(OC)c(OC)cc2C1)C(=O)OC`, the composite z-score in assay [1] amounted to 0.714; in [6] it was 1.52; in assay [7] it was 0.542; in [8], 0.668; in assay [9], 0.623; in assay [10], 1.91. The z-score in assay [2] was -0.6 (inactive); in [3], 0.188 (inactive); in [4], -0.0688 (inactive); in assay [5], 2.19 (inactive).
Take `CCc1cccc(NC(=O)O[C@H]2[C@H](OC(=O)Nc3ccccc3-c3ccccc3)[C@@H](OC(=O)Nc3ccccc3-c3ccccc3)[C@@H](OC)O[C@@H]2CO)c1`: the composite z-score was 0.729 in assay [1]; 0.751 in assay [6]; -0.0087 in [7]; 1.19 in [8]; 1.64 in assay [9]; 0.203 in assay [10]. In addition, the z-score in assay [2] is -6.04 (inactive); in assay [3], -0.0932 (inactive); in assay [4], -0.655 (inactive); in assay [5], -0.756 (inactive).
As to `O=C(NCCO)C1=C[C@H](Oc2ccccc2I)[C@@H](O)[C@H](N(Cc2ccco2)C(=O)Cc2ccccc2)C1`, the composite z-score in [1] was 0.234; in assay [6], 0.317; in assay [7], -0.202; in [8], 0.303; in assay [9] it was 0.0805; in assay [10] it was 0.412. Besides, the z-score in [2] is 0.0266 (inactive); in assay [3], -0.0382 (inactive); in assay [4], -0.78 (inactive); in assay [5], 0.603 (inactive).
For the molecule `CCOC(=O)C[C@H]1[C@H](OC(=O)c2ccc(C(=O)c3ccccc3)cc2)[C@@H](NC(=O)c2ccc3ccccc3n2)c2cc(OCCCO)ccc2N1C(=O)c1ccccc1`, the composite z-score was determined as 0.369 in assay [1]; 0.616 in assay [6]; 0.0561 in assay [7]; 0.484 in [8]; 0.605 in assay [9]; 1.2 in [10]. Further, the z-score is -0.0142 (inactive) in assay [2], 0.0839 (inactive) in assay [3], 0.498 (inactive) in assay [4] and 0.0154 (inactive) in [5].
In the case of `[N-]=[N+]=Nc1ccccc1[C@@H]1OC(c2ccc(OCCCO)cc2)=N[C@]1(Cc1ccccc1)C(=O)N1CCOCC1`, the composite z-score in assay [1] was 0.546; in assay [6], 1.35; in assay [7], 0.0658; in [8], 0.311; in [9] it was 0.58; in assay [10], -0.3. The z-score in [2] is -3.97 (inactive); in assay [3] it was 0.617 (inactive); in assay [4], 1.56 (inactive); in [5], -1.42 (inactive).
Take `C=C(CCCC)/C(=C/C[C@H](OC(C)=O)c1ccccc1OCCO)c1cc(C(=O)OC)ccc1OC`: the composite z-score in assay [1] is 0.0205; in assay [6], -0.24; in assay [7] it was -0.157; in [8], -0.266; in [9] it was -0.174; in assay [10], 0.199. In addition, the z-score in assay [2] was -3.83 (inactive); in [3], 0.437 (inactive); in assay [4] it was 13.3 (active); in assay [5], -0.671 (inactive).
